Data from PubChem BioAssay.

Test system: Human papillomavirus type 1a protein E7 (residues 44-93)
Experiment: small molecules binding HPV E7 44-93 – biochemical, small-molecule microarray, residues 44-93, 635 nm fluorescence, primary screen (AID 1108);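 also: E7 fragment applied at 1 µg/mL in TBST for 1 h at 4 C; score combines spot fluorescence with its signal to noise ratio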
Conditions: fluorescence 635 nm, higher = more signal

Row | SMILES | composite z-score
1 | C[C@@H]1NC(=O)[C@@H](Cc2ccccc2)NC(=O)[C@@]23C(=O)N[C@@H](Cc4ccccc4)C2[C@H](C)[C@@]2(C)O[C@H]2C3/C=C/C/C=C\CNC1=O (stereo partly specified) | 0.739
2 | COc1cccc(C)c1NC(=O)O[C@H]1[C@H](OC(=O)Nc2ccc3c(c2)OCO3)[C@@H](OC(=O)Nc2ccc3c(c2)OCO3)[C@@H](OC)O[C@@H]1CO | 1.42
3 | C=C(COC)/C(=C/C[C@H](OC(=O)c1ccncc1)c1ccc(CO)o1)c1cnc2ccccc2c1 | 1.38
4 | CC(C)=C1C(=O)C(c2ccccc2)=C2CN3C(=O)N(CCc4ccccc4)C(=O)[C@]3(Cc3ccc(C(F)(F)F)cc3)[C@H]21 | -0.396
5 | CCCCNC(=O)c1ccc(C#CC(C)(C)C)c(OC(C)=O)c1 | 0.845
6 | C=CCC(OC(C)=O)[C@@H]1[C@@H](N(Cc2cccc3ccccc23)C(=O)Cc2ccc(OC)cc2)c2cc(OCCCO)ccc2N1C(=O)c1ccc(-c2ccccc2)cc1 (stereo partly specified) | -0.446
7 | COc1cc(NN2C(C(O)c3ccc(N(C)C)cc3)C=CC3C(=O)N(c4ccccc4)C(=O)C32)cc(OC)c1OC (stereo unspecified) | 1.36
8 | CCCC[C@@H](O)C1=C(COC)C[C@H]2C(=O)N(C)C(=O)[C@H]2[C@H]1CO | 0.0944
9 | CC1CC/C=C\[C@H]2OC34C=CCN(c5ccc6ccccc6c5)C(=O)[C@H]3N(CCCO)C(=O)[C@@H]4C2C(=O)O1 (stereo partly specified) | -0.499
10 | CC(C)C(CO)N1C(=O)[C@@H]2[C@H]3C(=O)OCC=C[C@H]3OC23C=CCN(c2ccc(Cl)cc2)C(=O)[C@@H]13 (stereo partly specified) | -0.0683
11 | CCCN1C(=O)[C@@]2(Cc3ccccc31)N=C(c1ccc(OCCCO)cc1)O[C@H]2c1ccccc1 | 1.41
